Bioassay records: PubChem, Broad Institute
The entries come from a sample that favours hits as a whole.
Tg IFNy HTS – T. gondii growth inhibition with IFN-gamma, primary screen, cell-based. Toxoplasma gondii growth in IFN-gamma-treated host cells; active compounds read low. activity change, negative = inhibition, % (test concentration not listed). actives 3.8% (n = 69,000); in the data active = activity change below about -70%, passing the limit was not always enough;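 note: host cells are HeLa cells infected with Toxoplasma gondii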
* marks the source's active call; other numbers are inactive results; i = inactive; ! = not confirmed by another sample.

SMILES	Tg IFNy HTS
Cn1c(=O)c2c(nc(SCC(=O)Nc3nc(-c4cccs4)cs3)n2C)n(C)c1=O	-103*
Cc1nc(-c2ccc(F)cc2)sc1CCNS(C)(=O)=O	83
CCN1c2cc(C)ccc2-n2cccc2C12CCN(S(=O)(=O)c1cc(Cl)ccc1OC)CC2	-106*
O=C(c1ccc(/C=C/c2n[nH]c3ccccc23)cc1)N1CCNCC1	-67
Cc1cc(C(=O)Nc2ccc(Oc3c(Cl)cccc3Cl)nc2)n(C)n1	-53
Cc1c(Cl)cccc1NC(=O)CC(=O)NC(C)c1ncn[nH]1 (stereo not drawn)	-3
CC(C)[C@H](N)C(=O)OCCOCn1cnc2c(=O)[nH]c(N)nc21	2
Cc1ccc(S(=O)(=O)c2ncsc2SCc2ccc(Cl)cc2Cl)cc1	-94*
O=C(NCCCn1ccnc1)Nc1c[nH]c2cc(Cl)ccc2c1=O	306
O=C(Nc1ccccc1)Nc1ccc(-n2ccc(C(F)(F)F)n2)cc1	-81*
CC(=O)NCCc1csc(-c2ccc(F)cc2)n1	39
CC(C)OCC(=O)Nc1cnn(CC(=O)Nc2ccc(F)cc2)c1	2
Cc1ccc(-c2nc(Cn3nnc(C(=O)Nc4ccccc4)c3C)c(C)o2)cc1	1
Cc1ccc(S(=O)(=O)Nc2ccc3c(c2)C(=O)N([C@H](C)CO)C[C@H](C)[C@H](CN(C)S(=O)(=O)c2cccs2)OCCCC[C@H](C)O3)cc1	-121*
Cc1nn(C)cc1NC(=O)Nc1ccc(F)cc1	31
O=C(Cn1ncc2c(N3CCCCCC3)ncnc21)NCc1ccccc1Cl	37
CCCN1C(=O)CCc2cc(NC(=O)c3ccc(CC)cc3)ccc21	-59
Cn1c(C(=O)NCc2cccc(F)c2)nc2c1CCN(S(C)(=O)=O)C2	-9
Cc1cccc(NC(=O)c2cc(-c3cnc(N4CCOCC4)nc3)cn2CC2CC2)c1	-80*
O=C1N(Cc2ccccn2)C(=O)C2(CCN(Cc3c(F)cccc3Cl)CC2)N1Cc1ccccc1	-73*
CN(C)C(=O)c1ccc(-c2ccc3c(c2)[C@@H]2[C@@H](CCN2Cc2ccncc2)[C@@H](CO)N3)cc1	27
O=C(C[C@H]1CC[C@H]2[C@@H](COC[C@@H](O)CN2C(=O)c2ccc(F)cc2)O1)N1CCCCC1	23
CCCCCCC#Cc1cncc(C(=O)Nc2ccc(F)cc2F)c1	-11
O=C(Cc1ccc(Cl)cc1)N1CC2(CCN(Cc3ccc(C(F)(F)F)cc3)CC2)C1	-80*
Cc1ccc(Nc2nc(C(=O)Nc3cc(Cl)ccc3C)nc3ccccc23)cc1	29
SMILES	Tg IFNy HTS
CCc1nc(C)sc1CN1CC2(CCNCC2)CC1C(=O)O (stereo not drawn)	-8
COc1ccc(Nc2nc(-c3nnc(-c4ccc(F)cc4)o3)nc3ccccc23)c(OC)c1	128
Cc1[nH]c(/C=C2\C(=O)Nc3ccc(S(=O)(=O)N(C)c4cccc(Cl)c4)cc32)c(C)c1C(=O)N1CCN(C)CC1	-64
C[C@H]1CN([C@@H](C)CO)S(=O)(=O)c2ccc(C#CC(C)(C)O)cc2O[C@H]1CN(C)Cc1ccc(F)cc1	-32
Oc1ccc(-c2cccc(-n3cnnc3)c2)cc1	4
COc1cccc(CNC(=O)c2nc(Nc3ccccc3)c3ccccc3n2)c1	-54
CN(C)Cc1ccc(S(=O)(=O)n2ccc(/C=C/C(=O)NO)c2)cc1	-81*
COc1ccccc1-c1nc(Cn2c(=O)c3c(C)cc(C)nc3n(C)c2=O)c(C)o1	6
CCOC(=O)C1CCN(C(=O)c2oc3ccc4c(c3c2C)C(=O)CC2(CCCCC2)O4)CC1	325
O=C(COc1ccccc1)N1CCC2(CC1)Nc1cc(F)ccc1-n1cccc12	52
O=C(NCCSc1ncn[nH]1)c1ccc(NC(=O)C2CCC2)cc1	-45
NCCc1ccc(O)c(O)c1	11
CCN(CC)C(=O)c1ccc(Cl)c(NC(=O)c2ccccn2)c1	-3
O=C(NCc1ccccn1)C1CN(c2cnc3ccccc3n2)CCN1 (stereo not drawn)	-1
CN(CCn1cccn1)c1nc(-c2cccnc2)nc2c1cnn2C	-40
CCCN1C(=O)CCc2cc(NS(=O)(=O)c3ccc(CC)cc3)ccc21	-82*
O=C1CC(c2cccc(-n3cccn3)c2)c2cnn(Cc3cccnc3)c2N1 (stereo not drawn)	-6
CN1C(=O)[C@@H]2CN(S(C)(=O)=O)C[C@H]2C12CCN(C(=O)NCCc1ccccc1)CC2	9
COc1ccc(CC(=O)Nc2ccc(-c3nc(-c4cc(C)ccc4C)co3)cc2)cc1	-11
CO[C@H]1CC[C@@H]2CCN(C)C(=O)[C@H](C)N(C)C(=O)c3cccc(C#N)c3OC[C@@H]1O2	-47
Cn1cnnc1Sc1c([N+](=O)[O-])ncn1C	-46
Cc1ccc(-c2nc(C(=O)NC(C)C)c3n2CCCCC3)cc1	-78*
COCC#Cc1ccc2c(c1)O[C@@H](CN(C)C(=O)C1CCOCC1)[C@@H](C)CN([C@H](C)CO)S2(=O)=O	72
Cc1nn(C)c(C)c1CCNS(=O)(=O)c1ccc2c(c1)CCC(=O)N2	59
CN1C=NC(O)(c2ccccc2)c2cc(Cl)ccc21 (stereo not drawn)	19
SMILES	Tg IFNy HTS
Clc1cccc(Cl)c1/C=C/c1ccn[nH]1	-89*
Clc1ccc(CO/N=C(\Cn2ccnc2)c2ccc(Cl)cc2Cl)c(Cl)c1	-83*!
Cn1c(=O)c2c(-c3ccc(F)cc3)cc(-c3cccc(F)c3)nc2n(C)c1=O	-10
Nc1nnc(SCc2ccccn2)s1	5
CN(C)CCOc1ccc(-c2nc(-c3ccc4c(c3)CC/C4=N\O)c(-c3ccncc3)[nH]2)cc1	-79*
Cc1nc(CCc2nc3ccccc3[nH]2)cc(NC(CN2CCOCC2)c2ccccc2)n1 (stereo not drawn)	10
Clc1ccc(CN2CCC3(COCc4cnc(-c5ccccc5)nc43)C2)cc1 (stereo not drawn)	-67
COc1ccc(-n2ccnc2CN2CCC(n3nc(C)cc3C)C2)cc1 (stereo not drawn)	-1
COc1ccc(Nc2cc(C)nc3ccc(C)cc23)cc1	-97*
COc1ccc(-c2nc3sc4c(c3c(=O)[nH]2)CCCC4)cc1	-87*
Cc1oc(C(=O)O)cc1Cn1cncn1	-3
COc1ccc(CCNC(=O)N2CC[C@@H]3Oc4ccccc4S(=O)(=O)N[C@@H]3CC2)cc1	12
CC(C)N1CCNC(=O)C1CC(=O)NCc1cc2cc(Cl)ccc2[nH]1 (stereo not drawn)	9
c1ccc2c(c1)CCC(N1CCN(Cc3cc4n(n3)CCNC4)CC1)C2 (stereo not drawn)	12
CCc1cc2c(cc1CC)CC(NC[C@H](O)c1ccc(O)c3[nH]c(=O)ccc13)C2	12
C=CCN1CC(C(=O)NCc2ccc(S(=O)(=O)N(C)C)cc2)CC1=O (stereo not drawn)	4
Cc1cc(C)cc(-c2nnc(SCC(=O)N3CCc4ccccc43)o2)c1	6
C[C@@H]1CN(Cc2ccccc2F)CCN1CC(=O)Nc1ccc(N2CCCCCC2)cc1	444
Cc1cc(C)nc(Nc2ccc(O)cc2)n1	-5
O=c1ccc2c([nH]1)CCN(Cc1cccs1)CC2	114
C[C@@H]1CCCCO[C@H](CN(C)Cc2ccncc2)[C@@H](C)CN([C@H](C)CO)C(=O)c2cc(NC(=O)Cc3ccccc3)ccc2O1	405
CCC/C=C/c1cc(C(=O)NC2CC2)ccn1	7
